In PubChem BioAssay (NCATS):
A number with no mark means an inactive call. Inconclusive results are not listed. The source made the active and inactive calls. Unless noted, calls follow the shape of the dose curve; as a rule, active = well fitted curve in the direction sought with a large enough effect; inconclusive = small, poorly fitted or top-dose-only effect, or another doubt; inactive = no such curve, though single readings can be large; an effect the other way counts as inactive or inconclusive.

Legend:
[1] = target: Lysosomal acid glucosylceramidase (Homo sapiens) (UniProt P04062); assay: Glucocerebrosidase-p2 (AID 348; in the data active = potency below about 10 µM; also: potency is read from the fitted curve at half-maximal effect); details: purified GBA, blue fluorogenic substrate, 40 min
Lysosomal acid glucosylceramidase (Homo sapiens), sequence (P04062 whole entry, looked up): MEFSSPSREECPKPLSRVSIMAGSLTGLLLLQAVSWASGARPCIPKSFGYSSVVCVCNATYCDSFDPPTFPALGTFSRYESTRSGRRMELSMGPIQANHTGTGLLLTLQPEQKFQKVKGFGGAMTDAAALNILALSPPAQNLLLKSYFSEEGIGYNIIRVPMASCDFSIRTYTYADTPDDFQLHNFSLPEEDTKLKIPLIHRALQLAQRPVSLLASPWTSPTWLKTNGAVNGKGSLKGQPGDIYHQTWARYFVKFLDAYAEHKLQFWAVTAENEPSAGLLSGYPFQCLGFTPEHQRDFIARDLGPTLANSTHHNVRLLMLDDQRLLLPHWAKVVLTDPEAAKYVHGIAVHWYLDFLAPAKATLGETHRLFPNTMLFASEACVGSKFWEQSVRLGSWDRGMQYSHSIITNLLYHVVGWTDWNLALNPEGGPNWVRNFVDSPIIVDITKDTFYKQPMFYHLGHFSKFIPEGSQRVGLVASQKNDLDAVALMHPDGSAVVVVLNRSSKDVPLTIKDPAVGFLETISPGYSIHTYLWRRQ
How it was run: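 Compounds titrated from 0.6 nM upwards against 0.2 nM enzyme in pH 5.9 citric acid/KH2PO4, taurocholate, tween-20; blue fluorogenic substrate 80 uM, 40 min room temperature, stopped and read Ex 365/Em 440 for AC50.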

[2] = target: Cytochrome P450 1A2 (Homo sapiens) (UniProt P05177); assay: p450-cyp1a2 (AID 410; calls by dose curve; also: potency is read from the fitted curve at half-maximal effect;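 as to activity change, negative = inhibition: -100% = full effect of reference inhibitor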); details: recombinant CYP1A2, luciferin-ME demethylation, luminescence; series mostly up to 57 µM
Cytochrome P450 1A2 (Homo sapiens), sequence (P05177 whole entry, looked up): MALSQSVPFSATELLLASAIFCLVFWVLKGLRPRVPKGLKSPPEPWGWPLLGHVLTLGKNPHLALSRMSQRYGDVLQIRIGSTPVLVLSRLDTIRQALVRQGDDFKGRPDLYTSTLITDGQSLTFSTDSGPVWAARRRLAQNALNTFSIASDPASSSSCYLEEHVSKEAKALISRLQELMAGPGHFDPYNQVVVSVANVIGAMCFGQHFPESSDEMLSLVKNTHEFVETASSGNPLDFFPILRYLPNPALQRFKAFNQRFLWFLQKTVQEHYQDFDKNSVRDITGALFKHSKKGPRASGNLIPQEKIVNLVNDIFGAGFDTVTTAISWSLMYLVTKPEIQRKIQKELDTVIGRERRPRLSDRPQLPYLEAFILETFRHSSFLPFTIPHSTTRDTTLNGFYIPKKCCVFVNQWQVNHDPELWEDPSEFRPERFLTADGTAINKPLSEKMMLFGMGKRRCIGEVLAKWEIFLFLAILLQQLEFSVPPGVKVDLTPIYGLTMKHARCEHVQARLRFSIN
How it was run: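 Inhibition was calculated relative to 57 uM furafylline (full inhibition). The reaction used human CYP1A2 at 20nM with Luciferin-ME at its Km, 100uM, driven by an NADPH-regenerating system for 60 min at room temperature.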

[3] = target: Glucocorticoid receptor (Homo sapiens) (UniProt P04150); assay: GR-GFP Redistribution (AID 450;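 active = compounds whose dose series gives a full or clear partial fitted curve of increased nuclear translocation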; also: potency is read from the fitted curve at half-maximal effect); details: U2OS GR-GFP nuclear translocation, laser cytometry, 2 h
Glucocorticoid receptor (Homo sapiens), sequence (P04150 whole entry, looked up, the tested form may be a part): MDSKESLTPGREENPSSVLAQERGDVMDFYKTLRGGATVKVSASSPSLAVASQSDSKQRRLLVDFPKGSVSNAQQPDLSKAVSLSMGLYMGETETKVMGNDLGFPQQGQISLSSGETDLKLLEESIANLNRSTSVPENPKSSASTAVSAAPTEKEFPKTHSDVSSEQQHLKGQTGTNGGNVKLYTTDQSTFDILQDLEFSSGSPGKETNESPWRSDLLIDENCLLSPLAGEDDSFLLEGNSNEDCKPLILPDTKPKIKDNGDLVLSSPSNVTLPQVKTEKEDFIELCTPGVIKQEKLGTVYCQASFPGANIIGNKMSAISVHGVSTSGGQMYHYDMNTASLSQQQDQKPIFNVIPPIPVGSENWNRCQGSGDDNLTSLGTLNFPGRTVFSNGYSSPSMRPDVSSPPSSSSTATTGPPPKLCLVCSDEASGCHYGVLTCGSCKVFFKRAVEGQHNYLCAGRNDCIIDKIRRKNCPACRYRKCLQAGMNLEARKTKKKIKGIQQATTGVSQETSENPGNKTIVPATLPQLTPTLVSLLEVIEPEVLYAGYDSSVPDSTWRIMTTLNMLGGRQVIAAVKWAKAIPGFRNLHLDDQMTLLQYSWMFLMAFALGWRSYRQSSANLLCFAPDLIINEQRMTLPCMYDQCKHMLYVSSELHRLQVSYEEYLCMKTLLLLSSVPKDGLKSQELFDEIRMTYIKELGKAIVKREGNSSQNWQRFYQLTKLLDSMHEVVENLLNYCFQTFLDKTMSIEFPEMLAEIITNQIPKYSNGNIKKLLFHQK

[4] = target: Glucocorticoid receptor (Homo sapiens) (UniProt P04150); assay: GR-EFC Redistribution (AID 451; calls by dose curve; also: potency is read from the fitted curve at half-maximal effect); details: CHO-K1 GR-EFC translocation, beta-gal luminescence, 2 h
How it was run: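 CHO-K1 cells expressing nuclear EA and GR-ED fragments of b-gal; compounds titrated up to 46 uM final, 2 h at 37 C. GR nuclear translocation read as complemented b-gal luminescence after 1 h RT detection.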

[5] = target: Mitogen-activated protein kinase 10 (Mus musculus) (UniProt Q61831); assay: JNK3 AlphaScreen Assay (AID 530; active = well fitted curve in either direction with a large enough effect, not every such curve was filed as active;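 also: kinase came from lysate of stimulated human HepG2 cells; signal reports phosphorylation of biotinylated GST-cJun 1-79 at Ser73 with 10 µM ATP; % is scaled to controls: 0 for no effect and ±100 for the full control effect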); details: JNK3 lysate, c-Jun phosphorylation; series mostly up to 57.1 µM
How it was run: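 qHTS format: compounds tested as titrations against IL-1beta/TNF-alpha-activated HepG2 lysate JNK3 with biotin-GST-cJun substrate and 10 uM ATP at room temperature. Loss of anti-phospho-cJun AlphaScreen signal indicates inhibition.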

[6] = target: Cytochrome P450 2C9 (Homo sapiens) (UniProt P11712); assay: qHTS Assay for Inhibitors and Substrates of Cytochrome P450 2C9 (AID 883); details: recombinant CYP2C9, luciferin-H luminescence, 60 min; series mostly up to 57.1 µM; also: % is scaled to controls: 0 for no effect and ±100 for the full control effect; nearly all actives have a fitted effect of over 60% in size
How it was run: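 Signal: luciferase luminescence reporting luciferin produced by CYP2C9. Conditions: 10nM enzyme, Luciferin-H 100uM at KM, 25mM KPO4, 37C, 60 min NADPH-driven reaction. Reference: 57uM sulphaphenazole as 100% inhibition.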

[7] = qHTS Assay for Identification of Small Molecule Agonists for Hypoxia Response Element Signaling Pathway (AID 914; active = well fitted activation curve with a large enough effect in the signal ratio, with a control signal flat, not every such curve was filed as active; the % refers to the signal ratio; also: potency is read from the fitted curve at half-maximal effect); details: ME-180 HRE-bla reporter, beta-lactamase ratio, CoCl2, 17 h; activation: hits give high values
How it was run: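 ME-180 cells carrying an HRE-driven beta-lactamase reporter were treated with compounds in a titration series plus an EC50 level of CoCl2 for 17 h at 37 degrees Celsius; CCF4 readout as the 460nm/530nm ratio gave AC50 values.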

[8] = target: Dual specificity protein kinase CLK4 (Homo sapiens) (UniProt Q9HAZ1); assay: qHTS Assay for Inhibitors of CDC-like Kinase 4 (Kinase-Glo Assay) (AID 1770); details: recombinant Clk4, Kinase-Glo ATP depletion luminescence; series mostly up to 66.7 µM; also: nearly all actives have a fitted effect of over 65% in size; also: potency is read from the fitted curve at half-maximal effect
Dual specificity protein kinase CLK4 (Homo sapiens), sequence (Q9HAZ1 whole entry, looked up): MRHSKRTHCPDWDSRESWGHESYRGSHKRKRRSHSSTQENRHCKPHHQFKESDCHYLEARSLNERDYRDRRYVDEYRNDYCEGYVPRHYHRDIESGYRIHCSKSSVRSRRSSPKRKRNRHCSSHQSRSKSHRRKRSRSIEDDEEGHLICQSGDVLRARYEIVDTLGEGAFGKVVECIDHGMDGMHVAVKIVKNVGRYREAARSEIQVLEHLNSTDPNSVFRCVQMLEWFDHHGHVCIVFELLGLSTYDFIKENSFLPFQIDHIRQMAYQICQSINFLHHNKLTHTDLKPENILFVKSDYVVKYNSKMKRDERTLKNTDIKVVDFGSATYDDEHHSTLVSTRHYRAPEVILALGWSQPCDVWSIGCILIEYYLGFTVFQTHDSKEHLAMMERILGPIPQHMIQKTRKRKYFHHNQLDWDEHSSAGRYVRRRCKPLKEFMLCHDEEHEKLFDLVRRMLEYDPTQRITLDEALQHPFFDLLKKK
How it was run: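 Inhibition was judged from remaining ATP, measured by Ultra-Glo luciferase bioluminescence after Clk4 (25 nM) had acted on RS peptide at 1 uM ATP for 4.5 hours, room temperature.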

[9] = target: Dual specificity protein kinase CLK4 (Homo sapiens) (UniProt Q9HAZ1); assay: qHTS Assay for Inhibitors of CDC-like Kinase 4 (ADP-Glo Assay) (AID 1771); details: recombinant CLK4, ADP-Glo luminescence; series mostly up to 80 µM; also: nearly all actives have a fitted effect of over 70% in size; also: potency is read from the fitted curve at half-maximal effect
How it was run: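 Kinase reaction: Clk4 at 25 nM, RS repeat peptide substrate at 100 uM, ATP at 1 uM, 1 hr, room temperature. Product ADP detected as luciferase signal via ADP-Glo.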

[10] = target: Dual specificity protein kinase CLK4 (Homo sapiens) (UniProt Q9HAZ1); assay: qHTS Assay for Inhibitors of CDC-like Kinase 4 (ADP-FP Assay) (AID 1795); details: Transcreener ADP fluorescence polarization; series mostly up to 50 µM; also: nearly all actives have a fitted effect of over 60% in size; also: potency is read from the fitted curve at half-maximal effect
How it was run: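 Inhibition of ADP formation by 6.25 nM Clk4 is measured using 1 uM ATP and 100 uM RS repeat peptide over one hour. Produced ADP displaces a fluorescent tracer from antibody, lowering polarization.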

[11] = target: Ubiquitin carboxyl-terminal hydrolase 1 (Homo sapiens) (UniProt O94782); assay: Inhibitors of USP1/UAF1: Pilot qHTS (AID 504865); details: purified USP1/UAF1, Ub-rhodamine cleavage fluorescence; series mostly up to 54.9 µM;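 also: rhodamine fluorescence freed from ubiquitin-rhodamine substrate followed over time; top concentration of the series differs between compounds; % is scaled to controls: 0 for no effect and ±100 for the full control effect; nearly all actives have a fitted effect of over 35% in size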
Ubiquitin carboxyl-terminal hydrolase 1 (Homo sapiens), sequence (O94782 whole entry, looked up): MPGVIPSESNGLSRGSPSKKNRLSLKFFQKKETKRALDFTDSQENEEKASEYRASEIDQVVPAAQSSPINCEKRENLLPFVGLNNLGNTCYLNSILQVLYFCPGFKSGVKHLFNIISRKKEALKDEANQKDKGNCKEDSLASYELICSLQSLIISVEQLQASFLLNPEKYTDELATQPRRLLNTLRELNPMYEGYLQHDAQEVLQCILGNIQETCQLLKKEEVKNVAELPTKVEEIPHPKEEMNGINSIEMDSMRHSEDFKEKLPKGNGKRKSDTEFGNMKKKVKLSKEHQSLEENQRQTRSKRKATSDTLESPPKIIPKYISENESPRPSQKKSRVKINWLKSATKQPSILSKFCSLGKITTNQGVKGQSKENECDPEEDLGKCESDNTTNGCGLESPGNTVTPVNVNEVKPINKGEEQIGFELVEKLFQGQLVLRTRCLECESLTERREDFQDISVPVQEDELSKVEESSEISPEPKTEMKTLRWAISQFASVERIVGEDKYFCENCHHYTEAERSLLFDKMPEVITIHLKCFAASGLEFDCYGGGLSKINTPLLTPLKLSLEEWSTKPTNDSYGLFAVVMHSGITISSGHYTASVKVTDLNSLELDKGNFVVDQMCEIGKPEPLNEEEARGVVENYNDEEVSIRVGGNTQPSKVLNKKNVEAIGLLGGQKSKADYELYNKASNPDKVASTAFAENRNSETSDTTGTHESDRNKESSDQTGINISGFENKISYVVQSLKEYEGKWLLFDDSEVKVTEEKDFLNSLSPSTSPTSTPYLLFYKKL
How it was run: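 Kinetic fluorescence assay: 1nM USP1/UAF1, 15 min compound preincubation, then 150nM Ub-Rho; 480/540 nm.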

[12] = Primary qHTS for small molecule stabilizers of the endoplasmic reticulum resident proteome: Secreted ER Calcium Modulated Protein (SERCaMP) assay (AID 1508630); details: SH-SY5Y GLuc-SERCaMP (Gaussia luciferase released on ER calcium loss) secretion, thapsigargin, luminescence; series mostly up to 38.4 µM; also: % is scaled to controls: 0 for no effect and ±100 for the full control effect
How it was run: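 GLuc-SERCaMP-expressing SH-SY5Y cells, pretreated 16 h with compound, are challenged with thapsigargin to empty ER calcium stores; after 4 h, coelenterazine is added directly to the medium and luminescence is imaged.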

[13] = Stat Signaling Pathway (AID 446; active = well fitted curve in either direction with a large enough effect, not every such curve was filed as active;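 also: ME-180 cervical cancer cells given 40 pM IL-6 alongside compound; SIE-controlled beta-lactamase reporter measured as 460/530 nm FRET emission ratio; % is scaled to controls: 0 for no effect and ±100 for the full control effect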); details: ME-180 SIE beta-lactamase reporter, IL-6 stimulated, 5 h; at 7.69 µM (top of the series) unless noted
How it was run: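 ME-180 cells carrying a SIE-driven beta-lactamase reporter are stimulated with 40 pM IL-6 for 5 h at 37C in the presence of compound. The 460/530 nm FRET substrate ratio is read after 2.5 h at RT. Data are normalised to 300 pM IL-6 and to 125 nM JAK inhibitor controls.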

[14] = target: 3',5'-cyclic-AMP phosphodiesterase 4B (Homo sapiens) (UniProt Q07343); assay: qHTS Assay for Inhibitors of PDE-IV (AID 607; active = well fitted activation curve with a large enough effect in the main read-out, with a control signal flat, not every such curve was filed as active; also: % of control where 0% means no effect); details: HEK293 ACTOne CNG channel cells, membrane potential fluorescence; series mostly up to 22.9 µM
3',5'-cyclic-AMP phosphodiesterase 4B (Homo sapiens), sequence (Q07343 whole entry, looked up): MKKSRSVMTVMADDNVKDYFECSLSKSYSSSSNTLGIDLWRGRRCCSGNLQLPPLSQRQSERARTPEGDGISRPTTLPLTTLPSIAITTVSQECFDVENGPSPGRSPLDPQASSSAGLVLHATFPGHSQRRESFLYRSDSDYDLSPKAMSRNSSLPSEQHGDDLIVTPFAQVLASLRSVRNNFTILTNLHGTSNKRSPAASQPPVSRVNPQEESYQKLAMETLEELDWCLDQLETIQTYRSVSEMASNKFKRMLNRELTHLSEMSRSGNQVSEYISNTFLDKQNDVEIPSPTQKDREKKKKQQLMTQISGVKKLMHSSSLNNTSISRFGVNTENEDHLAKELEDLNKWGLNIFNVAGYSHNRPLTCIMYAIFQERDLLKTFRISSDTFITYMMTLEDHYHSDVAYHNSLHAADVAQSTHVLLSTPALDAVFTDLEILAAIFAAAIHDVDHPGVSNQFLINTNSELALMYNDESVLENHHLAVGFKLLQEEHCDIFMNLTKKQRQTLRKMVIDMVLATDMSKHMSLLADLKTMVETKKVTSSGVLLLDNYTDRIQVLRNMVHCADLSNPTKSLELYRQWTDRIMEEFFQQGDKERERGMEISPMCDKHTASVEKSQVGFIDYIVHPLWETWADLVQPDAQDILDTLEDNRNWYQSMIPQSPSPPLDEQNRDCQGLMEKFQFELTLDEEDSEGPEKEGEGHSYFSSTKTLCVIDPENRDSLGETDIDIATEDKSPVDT
How it was run: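 HEK293 ACTOne cells with CNG channel (1000/well), endogenous PDE4; membrane potential dye, compounds up to 22.9 uM final. Fluorescence Ex 535/Em 590; RO 20-1724 (100 uM final) as reference.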

[15] = NFAT Signaling Pathway (AID 444; active = well fitted curve in either direction with a large enough effect, not every such curve was filed as active;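 also: carbachol stimulus at about its EC50 of 1 µM final; % is scaled to controls: 0 for no effect and ±100 for the full control effect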); details: Jurkat NFAT-bla M1, carbachol, beta-lactamase ratio, 5 h; at 7.69 µM (top of the series) unless noted
How it was run: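 Jurkat cells with NFAT-driven β-lactamase reporter and co-expressed M1 receptor, stimulated with carbachol (final 1 uM, ~EC50), compound titration, 5 h at 37 °C. CCF4 loaded 1 h at RT; 460/530 nm ratio gave %activity and AC50.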

[16] = target: Cytochrome P450 3A4 (Homo sapiens) (UniProt P08684); assay: qHTS Assay for Inhibitors and Substrates of Cytochrome P450 3A4 (AID 884); details: recombinant CYP3A4, Luciferin-PPXE luminescence; series mostly up to 57.1 µM; also: potency is read from the fitted curve at half-maximal effect; nearly all actives have a fitted effect of over 50% in size
Cytochrome P450 3A4 (Homo sapiens), sequence (P08684 whole entry, looked up): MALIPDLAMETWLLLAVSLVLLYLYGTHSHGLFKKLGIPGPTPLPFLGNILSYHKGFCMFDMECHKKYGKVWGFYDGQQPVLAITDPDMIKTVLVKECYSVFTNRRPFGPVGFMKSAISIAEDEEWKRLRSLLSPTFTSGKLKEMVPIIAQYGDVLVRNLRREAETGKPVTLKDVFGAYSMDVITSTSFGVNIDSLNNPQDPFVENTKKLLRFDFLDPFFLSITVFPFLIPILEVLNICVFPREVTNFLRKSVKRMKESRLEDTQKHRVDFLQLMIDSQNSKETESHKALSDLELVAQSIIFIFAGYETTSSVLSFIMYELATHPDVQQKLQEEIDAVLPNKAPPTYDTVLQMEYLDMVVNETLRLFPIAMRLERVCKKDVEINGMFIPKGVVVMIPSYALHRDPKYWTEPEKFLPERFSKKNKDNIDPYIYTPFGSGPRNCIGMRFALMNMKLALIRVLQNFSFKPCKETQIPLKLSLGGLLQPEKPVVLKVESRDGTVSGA
How it was run: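 20 nM human CYP3A4 with 25 uM Luciferin-PPXE (at KM) in 200 mM KPO4, preincubated 10 min with compound; NADPH regeneration started a 60 min RT reaction. Luciferin detected by luminescence, normalized to 57 uM ketoconazole as full inhibition.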

[17] = target: Cytochrome P450 3A4 (Homo sapiens) (UniProt P08684); assay: qHTS Assay for Activators of Cytochrome P450 3A4 (AID 885); details: recombinant CYP3A4, Luciferin-PPXE luminescence, 60 min; series mostly up to 57.1 µM; also: nearly all actives have a fitted effect of over 65% in size
How it was run: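 Human CYP3A4 (20 nM) with Luciferin-PPXE at 25 uM (its KM) in 200 mM KPO4; 10 min compound preincubation, then NADPH regeneration and 60 min reaction at RT. Luciferin read by luminescence; normalized to 57 uM ketoconazole full inhibition.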

[18] = target: Cytochrome P450 2C19 (Homo sapiens) (UniProt P33261); assay: qHTS Assay for Inhibitors and Substrates of Cytochrome P450 2C19 (AID 899); details: recombinant CYP2C19, luciferin-H EGE luminescence; series mostly up to 57.1 µM; also: potency is read from the fitted curve at half-maximal effect; nearly all actives have a fitted effect of over 60% in size
Cytochrome P450 2C19 (Homo sapiens), sequence (P33261 whole entry, looked up): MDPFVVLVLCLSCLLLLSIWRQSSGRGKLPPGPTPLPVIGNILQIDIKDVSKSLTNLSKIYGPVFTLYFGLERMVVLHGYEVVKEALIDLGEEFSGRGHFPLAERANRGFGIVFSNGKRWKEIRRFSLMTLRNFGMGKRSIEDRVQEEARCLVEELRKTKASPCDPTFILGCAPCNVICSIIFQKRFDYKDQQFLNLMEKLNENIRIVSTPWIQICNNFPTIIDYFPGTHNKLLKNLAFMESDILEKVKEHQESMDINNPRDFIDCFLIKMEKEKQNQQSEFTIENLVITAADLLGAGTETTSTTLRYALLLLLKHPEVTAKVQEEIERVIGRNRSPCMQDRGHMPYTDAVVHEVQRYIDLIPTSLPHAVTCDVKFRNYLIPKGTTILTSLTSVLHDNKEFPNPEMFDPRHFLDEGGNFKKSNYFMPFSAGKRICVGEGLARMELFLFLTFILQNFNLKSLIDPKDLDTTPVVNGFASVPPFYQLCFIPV
How it was run: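 Signal comes from luciferase acting on luciferin released by CYP2C19-mediated hydroxylation of Luciferin-H EGE, 10uM (KM). Assay mix: 5nM enzyme, 50mM KPO4; 60 min at 37C with NADPH regeneration. Data normalized against 57uM ketoconazole.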

[19] = AP1 Signaling Pathway (AID 357; active = well fitted curve in either direction with a large enough effect, not every such curve was filed as active; also: % is scaled to controls: 0 for no effect and ±100 for the full control effect); details: ME-180 (cervical carcinoma) AP-1-bla reporter, EGF-induced, beta-lactamase ratio, 5 h; at 7.69 µM (top of the series) unless noted
How it was run: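 In this screen, ME-180 cells in Opti-MEM with 0.5% dialyzed FBS received EC50 EGF and compound titrations for 5 h. AP-1 reporter beta-lactamase was detected via CCF4 ratio, giving AC50 for positive and negative modulators.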

Row | SMILES | Potency [1] [µM] | Potency [2] | Potency [3] [µM] | Potency [4] [µM] | Potency [5] | Potency [6] | Potency [7] | Potency [8] | Potency [9] | Potency [10] | Potency [11] | outcome [12] | activity, negative = inhibition [13] | Potency [14] | activity change, negative = inhibition [15] [%] | Potency [16] | Potency [17] | Potency [18] | activity change, negative = inhibition [19] [%]
1 | CCNc1ncc2nc(-c3ccc(OC)cc3)c(=O)n(Cc3ccc(F)cc3)c2n1 | > 11.4 | inactive | > 9.22 | > 46 | inactive | inactive | 1.26 µM (active) | inactive | inactive | inactive | inactive | inactive |  |  |  |  |  |  | 
2 | CN(C)c1ncc2nc(-c3ccc(Cl)cc3)c(=O)n(Cc3cccs3)c2n1 | > 11.4 | 1.58 µM (active) | > 9.22 | > 46 | inactive |  | 0.398 µM (active) | inactive | inactive | inactive | inactive | inactive | 153% [activator] (active) | inactive |  |  |  |  | 
3 | c1ccc(CNc2ncnc3ccc(-c4ccc5c(c4)OCO5)cc23)cc1 | > 11.4 | 0.2 µM (active) | > 46 | > 46 | inactive |  |  | 0.158 µM (active) | 0.178 µM (active) | 0.0355 µM (active) | inactive | inactive | -5.81% |  | -4.08 | 2 µM (active) | inactive | 3.16 µM (active) | 
4 | COc1cccc(-c2ccc3ncnc(N(C)C)c3c2)c1 | > 11.4 | 0.794 µM (active) | > 46 | > 46 | inactive |  |  | 4.47 µM (active) | 3.16 µM (active) | 2.51 µM (active) | inactive | inactive | -13.9% | inactive | 27.5 | 7.94 µM (active) | inactive | 3.16 µM (active) | 
5 | COc1cccc(Cn2c(=O)c(-c3cn(C)c4ccccc34)nc3cnc(OC)nc32)c1 | > 11.4 | 15.8 µM (active) | > 9.22 | > 46 | inactive |  |  | inactive | inactive | inactive | inactive | inactive |  | inactive | 1.88 | 7.94 µM (active) | inactive |  | 
6 | CN(C)c1ncc2nc(-c3cccs3)c(=O)n(Cc3cccs3)c2n1 | > 11.4 |  | > 9.22 | > 46 | inactive |  |  | inactive | inactive | inactive | inactive | inactive |  | inactive |  |  | inactive |  | 21.5
